This note sets out measurements from PubChem BioAssay AID797 (University of Pittsburgh Molecular Library Screening Center, 2007).

Among all 200,000 compounds or so, about 110 (0.055%) were called active. The list comes from a sample in which actives are over-represented; it also holds similar structures and randomly drawn compounds. Unmarked numbers belong to inactive results. Rule as the data show it: active = inhibition above about 50%; inactive = the rest. Where a SMILES comes first, the peptide text is derived from it. [ ]: non-standard residue; d: D form. ξ: configuration not given here. ξM = CSCCC(N)C(=O)O

For the assay, the target named is Serine/threonine-protein kinase D1 (Homo sapiens) (UniProt Q15139). In words: protein kinase D1 activity blockers – biochemical, fluorescence polarization (AID 797). Particulars: PKD1 kinase fluorescence polarization assay; stronger effect = higher value; concentration not given here. On the technique in general: Fluorescence polarisation rises when a labelled molecule tumbles more slowly, as on binding a larger partner.
Serine/threonine-protein kinase D1 (Homo sapiens), sequence (Q15139 whole entry, looked up): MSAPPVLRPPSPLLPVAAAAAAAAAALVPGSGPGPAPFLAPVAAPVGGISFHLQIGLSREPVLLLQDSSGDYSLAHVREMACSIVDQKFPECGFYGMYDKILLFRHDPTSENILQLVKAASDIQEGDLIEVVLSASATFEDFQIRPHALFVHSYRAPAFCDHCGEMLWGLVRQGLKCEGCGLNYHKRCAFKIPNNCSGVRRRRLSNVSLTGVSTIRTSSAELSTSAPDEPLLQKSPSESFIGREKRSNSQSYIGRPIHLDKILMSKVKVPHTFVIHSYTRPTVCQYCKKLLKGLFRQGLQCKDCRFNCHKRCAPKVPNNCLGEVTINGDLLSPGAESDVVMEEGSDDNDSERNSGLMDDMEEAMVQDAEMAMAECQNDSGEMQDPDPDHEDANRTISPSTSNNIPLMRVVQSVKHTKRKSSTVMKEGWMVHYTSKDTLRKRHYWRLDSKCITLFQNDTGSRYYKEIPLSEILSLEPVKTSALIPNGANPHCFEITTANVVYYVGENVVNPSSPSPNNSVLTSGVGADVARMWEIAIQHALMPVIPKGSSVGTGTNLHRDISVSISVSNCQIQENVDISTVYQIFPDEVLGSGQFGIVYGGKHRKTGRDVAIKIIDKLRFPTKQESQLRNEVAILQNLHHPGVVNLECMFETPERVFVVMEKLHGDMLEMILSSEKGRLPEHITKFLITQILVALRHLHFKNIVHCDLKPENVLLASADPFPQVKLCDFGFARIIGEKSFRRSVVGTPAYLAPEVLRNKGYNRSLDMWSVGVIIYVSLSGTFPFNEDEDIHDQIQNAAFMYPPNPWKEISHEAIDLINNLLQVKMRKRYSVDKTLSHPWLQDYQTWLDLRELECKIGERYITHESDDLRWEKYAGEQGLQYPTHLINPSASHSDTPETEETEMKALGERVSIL
For the compound `CC1=NN(C(=O)CCCc2ccccc2)C(O)(C(F)(F)F)C1` (stereo unspecified), the inhibition was -2.79%. For `Cc1cccc(NC(=O)c2nnn(-c3cccc(C(F)(F)F)c3)c2N)c1`, the inhibition is -0.25%. For the compound `CC1(C)C(C=C(Cl)Cl)C1C(=O)N(Cc1ccc(Cl)cc1)C1CCS(=O)(=O)C1` (stereo unspecified), the inhibition was 0.63%. Consider `COc1ccc2ccccc2c1CNc1nnnn1C`, for which the inhibition was -8.73%. Take `Cn1nccc1CNC(=O)c1ccnn1C`: the inhibition was -0.52%. On to `Cc1cccc(NS(=O)(=O)c2ccc(C)c(C(N)=O)c2)c1`, for which the inhibition is -2.59%.

With `O=C(O)Cc1ccc(NCc2ccccc2Cl)cc1`, the inhibition was 0.93%. Take `O=C(CC1SC(=Nc2ccccc2F)N(CCN2CCOCC2)C1=O)Nc1ccc(F)cc1F` (stereo unspecified): the inhibition is 1.23%. For `CCC(C)NCC(=O)Nc1ccc([N+](=O)[O-])cc1C(=O)Nc1ccccc1F` (stereo unspecified), the inhibition was -10.9%. The figure for `Cc1cn(C)c(=O)n(C)c1=O` is 1.43%. Take `O=C(CN1CCOCC1)Nc1c(Cl)cc(Cl)cc1Cl`: the inhibition is -2.42%. The figure for `Cc1cccc(C(=O)OC(C)CN2CCN(C)CC2)c1` (stereo unspecified) is 1.4%.

In the case of `CCCn1c(NC(=O)C23CC4CC(CC(O)(C4)C2)C3)nc2ccccc21`, the inhibition was -0.11%. As for `COC(=O)C1(O)CC(C(C)C)=NN1C(=O)c1ccc(Cl)cc1` (stereo unspecified), the inhibition is -10.1%.

`CC(C)c1ccc(-c2noc(C3CCCN(S(C)(=O)=O)C3)n2)cc1` (stereo unspecified): the inhibition is 0.73%. The figure for `CC(C)NC(=S)Nc1cccc2cnccc12` is -7.44%. With `O=C(O)CC(SCC(=O)Nc1ccc(Br)cc1)C(=O)O` (stereo unspecified), the inhibition was -6.53%. On to `O=C(CSc1ncnc2c1nnn2Cc1ccc(F)cc1)NC1CCCC1`, for which the inhibition was -10.6%. `Cc1ccc(-c2c(C)n([O-])c3c([n+]2=O)CCC3)cc1`: the inhibition was -5.77%.

With `COc1cccc(NC(=O)C(Sc2nnnn2C)c2ccccc2)c1` (stereo unspecified), the inhibition is 9.09%. With `Cc1ccc2nsnc2c1NC(=O)c1ccccc1[N+](=O)[O-]`, the inhibition was -3.06%. Consider `CN1CCN(C(c2cc3cc4c(cc3[nH]c2=O)OCCO4)c2nnnn2C2CCCC2)CC1` (stereo unspecified), for which the inhibition is -0.35%. The figure for `O=C(Nc1nnc(C2COc3ccccc3O2)o1)c1ccc(F)cc1` (stereo unspecified) is -1.94%; for `O=C(CN1C(=O)NC2(CCCCCC2)C1=O)NC1CC1` it is -5.29%; for `O=C(/C=C/c1ccc2c(c1)OCO2)NCc1cn2cc(Cl)ccc2n1` it is -5.4%. The figure for `CC(C)N1CCC(=NNc2ccc([N+](=O)[O-])cc2S(=O)(=O)N2CCOCC2)CC1` is -0.4%; for `COc1ccc(NC(=O)c2sc(N3CCOCC3)nc2-c2ccccc2)c(OC)c1` it is -1.24%; for `c1ccc(-c2csc(N3CCc4ccccc4C3)n2)cc1` it is -5.96%. Consider `CC(=O)c1ccc(Oc2cc(C)nc(-n3nc(C)cc3C)n2)cc1`, for which the inhibition is -3.62%. Next, `Cc1cc(C)c(C#N)c(SCC(=O)NN2CC(=O)N(c3ccccc3F)CC2=O)n1`: -3.74%; `COc1ccc(Nc2cc(C)nc(-n3nc(C)cc3C)n2)cc1`: 56.8% (active); `CCC(=O)Nc1ccc(C(=O)N2CCN(C(=O)c3ccco3)CC2)cc1`: 2.96%. Regarding `CN(CCc1cn[nH]c1)C(=O)CC1C(=O)NCCN1Cc1cccc(Oc2ccccc2)c1` (stereo unspecified), the inhibition was -3.31%.

With `CCOc1ccc(N2C(=O)Nc3ccccc3C2(O)C(=O)NCc2ccco2)cc1` (stereo unspecified), the inhibition is -4.75%. As to `S=c1[nH]cc(-c2ccc(Cl)cc2)n1-c1ccccc1`, the inhibition was -3.56%. On to `CCCCN(CC(=O)NC(C)(C)C)C(=O)C(=O)Nc1ccc2c(c1)OCCO2`, for which the inhibition is 1.16%.

Regarding `CN1CCN(C(=O)C2=C[C@H](c3ccc4c(c3)OCO4)C[C@H](OCc3ccc(CO)cc3)O2)CC1`, the inhibition was -5.9%. Turning to `COc1ccc(N=C2SC(C(=O)Nc3ccc(F)cc3)CC(=O)N2C)cc1` (stereo unspecified), the inhibition is -4.67%. Next, `COc1c(C)cc(C(=O)C2CCCN(S(=O)(=O)c3c(C)noc3C)C2)cc1C` (stereo unspecified): 11.5%; `Cc1cc(C(=O)NNC(=S)NC(C)c2ccccc2)cs1` (stereo unspecified): 5.7%.

Take `CCc1cc(C(N)=O)c(NC(=O)c2ccc(OC)cc2)s1`: the inhibition was -8.2%. As for `Cc1nc2cc(NC(=O)NC3CC3)ccc2n1C`, the inhibition is -0.99%. For `COc1cccc(C2SCC(=O)N2c2cccc(C)c2)c1OC` (stereo unspecified), the inhibition was -7.34%.

With `S=C(NC1CCCCC1)NN1CCOCC1`, the inhibition was -5.63%.

For the compound `O=C(COc1nc2ccccc2nc1N1CCOCC1)NCC(F)(F)F`, the inhibition was -0.08%. Turning to `Cc1nc(-c2ccc(Cl)cc2)sc1C(=O)CBr`, the inhibition is 2.56%. Turning to `O=C(Nc1cccnc1)c1ccc(Cl)cc1[N+](=O)[O-]`, the inhibition was -1.12%. Consider `CC1(C)CC(=O)C2=C(C1)N=C1SCCC(=O)N1C2c1ccc(C(F)(F)F)cc1` (stereo unspecified), for which the inhibition is -8.04%. Consider `Cc1ccc(C(=O)Cc2nnc(C)s2)cc1`, for which the inhibition is 1.06%. In the case of `O=C(NCCN1CCOCC1)Nc1cccc(Cl)c1`, the inhibition is -8.08%. For `COC(=O)NNC(=O)C1CCC(C)CC1` (stereo unspecified), the inhibition was -3.54%.

For the compound `Cc1ccc(O)c(-c2cc(C(=O)NCc3ccccc3)[nH]n2)c1`, the inhibition is -6.87%.

On to `C/C(CC(=O)Nc1cccc(C(F)(F)F)c1)=N\NC(=O)C(=O)NCC(C)C`, for which the inhibition is 3.3%. Consider `COc1cc(OC)c(C2=NOC(C(=O)Nc3c(C)n(C)n(-c4ccccc4)c3=O)C2)cc1Cl` (stereo unspecified), for which the inhibition is 5.19%.

Consider `O=C(NN1C(=O)C2C3C=CC(O3)C2C1=O)c1ccccc1` (stereo unspecified), for which the inhibition is -7.27%.

Regarding `CN(Cc1ccc2nsnc2c1)Cc1nc(Cc2cccc(F)c2)no1`, the inhibition was 5.24%. Turning to `COc1ccc(OCC(=O)NN2Cc3ccccc3C2=N)cc1`, the inhibition is 8.39%. On to `O=C(N/N=C/c1cccc([N+](=O)[O-])c1)C1CC(=O)N(c2ccc(Br)cc2)C1` (stereo unspecified), for which the inhibition is 0.4%. Turning to `O=C(CC1NCCc2ccccc21)Nc1cccc(Cl)c1` (stereo unspecified), the inhibition was -4.65%. Turning to `COC(=O)CNC(=O)C(CCSC)NC(C)=O` (stereo unspecified) (Ac-[ξM]-Gly-OMe), the inhibition was 9.67%. In the case of `Cc1ccc(/C=C/C(=O)Nc2cc(S(=O)(=O)N3CCCCCC3)ccc2OCC(F)(F)F)o1`, the inhibition is -9.11%. On to `CCOC(=O)Cc1ncccc1C(=O)Nc1ccc(OC(F)(F)F)cc1`, for which the inhibition is -0.72%. For the compound `Cc1cc(N2CCN(C)CC2)nc2ccc(NC(=S)N3CCOCC3)cc12`, the inhibition was -7.15%.

Turning to `Cc1ccc(NC(=O)C(=O)NCC2CCN(C(=O)c3cccc([N+](=O)[O-])c3)CC2)cc1`, the inhibition was 4.77%. On to `CCOc1cc2[nH]c(=S)n(Cc3ccc(C(=O)NCCOC)cc3)c(=O)c2cc1OCC`, for which the inhibition was -4.22%. In the case of `CCN1CN(Cc2ccccc2)CNC1=S`, the inhibition was -12%. With `Cc1ccc(NC(=O)Nc2nnc(-c3ccncc3)s2)cc1`, the inhibition was 2.87%. In the case of `CC(NC(=O)C(=O)N/N=C/c1ccc(Cl)cc1)c1ccccc1` (stereo unspecified), the inhibition was -2.86%. `CCOC(=O)C(CC)/C(C)=N\NC(=O)c1cccc(C)c1` (stereo unspecified): the inhibition is -4.87%.

Turning to `Cc1noc(C)c1S(=O)(=O)N1CCCC(C(=O)Nc2nccs2)C1` (stereo unspecified), the inhibition is -0.06%.

Consider `Nc1cccc(-c2cc(-c3ccccc3)nc(-c3cccc(N)c3)n2)c1`, for which the inhibition is -18.9%. Turning to `COCCSc1nnc(NC(=O)c2cc(OC)c(OC)cc2[N+](=O)[O-])s1`, the inhibition was -3.97%. Next, `O=C(CCCc1ccccc1)NCc1ccccc1`: -6.66%; `COc1ccccc1C(=O)NN1C(=O)C2C3C=CC(O3)C2C1=O` (stereo unspecified): 52.7% (active). On to `O=[N+]([O-])c1cc(S(=O)(=O)N2CCCC2)ccc1NN=C1CCCC1`, for which the inhibition was 2.42%. Turning to `Cc1cc(C(=O)CC#N)c(C)n1-c1c(C)n(C)n(-c2ccccc2)c1=O`, the inhibition is -2.44%.

Turning to `CCOC(=O)c1c(NC(=O)C2CCN(S(=O)(=O)c3ccc(Cl)cc3)CC2)sc2c1CCCC2`, the inhibition is 8.85%. Regarding `CCn1nc(C)c(/C=N/NC(=O)Cc2ccc(Cl)cc2)c1C`, the inhibition was 3.28%.

For `C=CCNC(=S)N1CCN(CCN=Cc2c(C)[nH]n(-c3ccc([N+](=O)[O-])cc3)c2=O)CC1`, the inhibition is -2.35%. With `COC(=O)c1ccc(OCC(O)CN(CCO)CC(O)Cn2ccc3ccccc32)cc1` (stereo unspecified), the inhibition is 3.96%. `O=C(NC(=S)N1CCN(Cc2ccccc2)CC1)c1ccccc1`: the inhibition is -10.3%. In the case of `CCC(=O)NC(=S)Nc1ccc(NC(=O)c2ccco2)c(Cl)c1`, the inhibition is -0.32%. For the compound `Cc1c(C(=O)NCCN2C(=O)S/C(=C\c3cccs3)C2=O)cccc1[N+](=O)[O-]`, the inhibition was 8.76%. Regarding `O=C(NC1CCCCC1)C1CC(=O)N(CCc2ccccc2)C1` (stereo unspecified), the inhibition was -8.12%. For the compound `CN(CC(=O)Nc1ccccc1F)CC(=O)Nc1ccccc1Br`, the inhibition was -7.89%. As for `CCC(C)NC(=O)/C=C/c1ccc(S(=O)(=O)NCc2ccco2)cc1` (stereo unspecified), the inhibition was 7.02%. On to `COc1ccc(NC(=S)NCc2cccs2)c(OC)c1`, for which the inhibition was 7.19%. Consider `COc1ccc(/C=N/n2c(C)cc(C)cc2=O)cc1`, for which the inhibition is -7.11%.

Take `O=C(Nc1cc(S(=O)(=O)N2CCOCC2)ccc1Cl)c1cc(=O)c2ccccc2o1`: the inhibition is -4.37%. For `COC(=O)c1ccccc1SC1CC(=O)N(c2cccc(C)c2)C1=O` (stereo unspecified), the inhibition is -3.82%. Consider `COc1cc(OC)c(C(=O)OC(C)C(=O)Nc2cc(C(F)(F)F)ccc2Cl)cc1OC` (stereo unspecified), for which the inhibition is 8.47%.

Usually inhibition stands for the relative decrease from the control value, in per cent.
